# Results as given in PubChem BioAssay AID2314 (National Center for Advancing Translational Sciences (NCATS), 2010).
# Among all 300,000 compounds or so, about 37,000 (12%) were called active. The full list was thinned out, with actives kept by preference. A number with no mark means an inactive call. No stated cut-off is given here; in the data, active means max response mostly above about 13% (no sharp cut-off); inactive means mostly below about 14%.
# Test: Cycloheximide Counterscreen for Small Molecule Inhibitors of Shiga Toxin; further: read at 38.3 µM for the half of the compounds with a filed dose; 0% is about no effect
# Settings: cell reporter, cycloheximide protein synthesis inhibition counterscreen; stronger effect = higher value
row,Structure (SMILES),max response
1,Cc1ccc(S(=O)(=O)N2CCC(C)CC2)cc1C(=O)NCc1ccccn1,5.45%
2,Cc1ccc(-n2c(O)c(C=Nc3ccc(S(=O)(=O)Nc4ncccn4)cc3)c3ccccc3c2=O)cc1C,9.64%
3,COc1cc(NS(=O)(=O)c2ccc(NC(=S)NC(=O)c3ccc(Br)cc3)cc2)ncn1,0.589%
4,COc1ccccc1OCCn1c(SCC(N)=O)nc2ccccc21,-1.3%
5,Cc1ccc(-c2nnc(SC(C)C#N)n2N)cc1 (stereo unspecified),5.06%
6,CCOC(=O)c1cccc(NS(=O)(=O)c2c(C(=O)N3CCCCCC3)c(C)n(C)c2C)c1,1.94%
7,O=C(NC1=NCCS1)[C@H](Cc1ccccc1)N1C(=O)c2ccccc2C1=O,-2.74%
8,O=C(Nc1ccc(C(=O)O)c(O)c1)c1ccccc1,-3.21%
9,O=C(NCc1cccnc1)c1nc(-c2cccs2)no1,13.1%
10,O=C(CSc1ncn[nH]1)Nc1nc(-c2cccc([N+](=O)[O-])c2)cs1,2.28%
11,O=C(c1cc2c(s1)CCC2)N1CCN(c2ccccc2)CC1,35.8% (active)
12,COc1cccc(CNC(=O)CCCC(=O)Nc2cccc([N+](=O)[O-])c2)c1,-3.22%
13,FC(F)(F)c1ccc(CN2C[C@@H]3C(c4ccccc4)C4(c5ccccc5)CC3(C4)[C@H]2c2ccccc2)cc1 (stereo partly specified),-2.46%
14,Cc1nc2ccc(S(=O)(=O)NC(C(=O)N3CCCCCC3)C(C)C)cc2s1 (stereo unspecified),-2.97%
15,C/C(=N\NC(=O)Cc1ccc(Cl)cc1)c1ccccn1,-1.28%
16,Cn1c(=NC(=O)c2cnccn2)sc2ccccc21,26% (active)
17,Cc1cccc(S(=O)(=O)N2CN(CC3CCCO3)c3nc4ccccc4nc32)c1 (stereo unspecified),12.8%
18,CCOc1ccc(NC(=S)N2CCC(NC(=O)c3ccccc3)CC2)cc1,-1.64%
19,O=C(Cc1ccccc1)Nc1ccc(C(=O)Nc2ccccc2C(=O)O)cc1,-2.41%
20,CCN(CC)C(=O)c1ccc(NC(=O)c2sccc2-c2ccccc2)cc1,0.344%
21,CN(Cc1ccccc1)C(=O)CSc1nc2ccccc2[nH]1,39.7% (active)
22,Cc1nc(COc2cc3oc(=O)cc(C)c3cc2Cl)cs1,5.56%
23,COc1cccc(/C=N/NC(=O)c2[nH]nc3c2CCc2ccccc2-3)c1O,6.14%
24,Cc1cc(Cl)c2oc(C(=O)N(C)C(C)c3ccccn3)c(C)c2c1 (stereo unspecified),28.7% (active)

row,Structure (SMILES),max response
1,O=C(Cn1cnc2cc([N+](=O)[O-])ccc2c1=O)NC(=O)NCc1ccccc1,5.35%
2,CCOC(=O)CSc1nnc(-c2ccc([N+](=O)[O-])cc2)o1,-0.444%
3,Cc1ccc(CNC(=O)C2CCCN2S(=O)(=O)c2ccc3c(c2)C(C)(C)C(=O)N3C)cc1 (stereo unspecified),-3.55%
4,COC(=O)c1scc(C)c1NC(=O)CSc1ccc(Cl)cc1,-0.926%
5,CC(C)(C)OC(=O)N1CCC(NC(=O)c2[nH]cnc2C(=O)N[C@@H](Cc2ccccc2)C(=O)OCc2ccccc2)CC1,-1.27%
6,CC(C)CCN(C(=O)c1csnn1)C(C(=O)NC1CCCC1)c1ccccc1 (stereo unspecified),-2.45%
7,Cc1ccc(NC(=O)NC(=O)c2ccccc2)cc1F,25.9% (active)
8,CCN(CC)S(=O)(=O)c1cc(C(=O)Nc2ccccn2)ccc1C,45.1% (active)
9,CCOC(=O)c1sc(NC(=O)CSc2n[nH]c(CC)n2)nc1C,0.587%
10,C#CCOc1ccccc1/C=C1/C(=O)ON=C1C,7.98%
11,CC(=O)Nc1ccc(NC(=O)c2ccc3c(c2)C(=O)N(c2ccccc2C)C3=O)cc1,-2.35%
12,C=CCn1c(=NC(=O)c2ccc(S(=O)(=O)N3CCCC3)cc2)sc2cc(NC(C)=O)ccc21,-4.67%
13,CC(C)c1ccc(C2C(C(=O)c3ccco3)=C(O)C(=O)N2CC2CCCO2)cc1 (stereo unspecified),10.1%
14,CCOC(=O)c1c(C)[nH]c2c1-c1ccccc1C(=O)C2=O,12.4%
15,Cc1nn(C(=O)c2ccoc2C)c(N)c1-c1ccccc1,53.9% (active)
16,CCOc1ccc(NC(=O)Nc2cc(C)ccc2OC)cc1,25.4% (active)
17,O=C(CSc1nc(-c2ccccc2)cs1)Nc1cccc([N+](=O)[O-])c1,39.4% (active)
18,Cc1ccc(C(=O)N/C(=C/c2cccs2)C(=O)NCC2CCCO2)cc1 (stereo unspecified),-3.91%
19,Cn1c(=O)c2sccc2n(Cc2ccc(Br)cc2)c1=O,-2.03%
20,O=C(/C=N/O)Nc1ccccc1,-2.41%
21,COc1cccc(/C=N/NC(=O)c2cccc([N+](=O)[O-])c2)c1OS(=O)(=O)c1ccc(C)cc1,1.94%
22,Cc1ccc(NC(=O)COc2ccc(/C=C3/NC(=O)NC3=O)cc2)cc1,-1.82%
23,Cc1cc(/C=C2/NC(=O)NC2=O)c(C)n1-c1cccnc1,7.98%
24,CCN(C(=O)c1cc([N+](=O)[O-])ccc1NCc1cccnc1)c1ccccc1,-3.46%

row,Structure (SMILES),max response
1,COc1cccc(NC(=O)N2C3CCCC2CC(NC(C)=O)C3)c1 (stereo unspecified),-3.34%
2,Cc1occc1C(=O)Nc1nnc(C2CCCCC2)s1,17.4% (active)
3,CCc1cc(C(c2ccccc2OC)N2CCOCC2)c(NC(=O)c2ccccc2)s1 (stereo unspecified),12.9%
4,COc1cc(OC)nc(NC(=O)CCl)n1,-2.63%
5,CC(=O)c1nc2ccccc2n1Cc1ccccc1,-1.93%
6,COCCCn1c(SCc2cccc(OC)c2)nc2cc(OC)c(OC)cc2c1=N,6.77%
7,Cc1cc(C)cc(Oc2c(C(F)(F)F)oc3cc(OCC(=O)O)ccc3c2=O)c1,-1.36%
8,O=C(Nc1nnc(SCc2c(Cl)cccc2Cl)s1)C1CCCO1 (stereo unspecified),28% (active)
9,Cc1onc(-c2ccccc2)c1C(=O)Nc1ccccc1C#N,3.86%
10,CCC(C)(C)NC(=O)CN(C(=O)C(=O)Nc1ccc2c(c1)OCCO2)C(C)(C)CC,-5.87%
11,CCN1CCN(C(=O)CCN2C(=O)c3ccccc3C2=O)CC1,-1.33%
12,O=C(NNS(=O)(=O)c1ccccc1)c1cnn(-c2ccc(Cl)cc2)c1C(F)(F)F,1.19%
13,Cc1ccc(C(=O)N/C(=C\c2ccc(F)cc2)C(=O)NCCN2CCOCC2)cc1,-2.99%
14,Cc1ccc(OCCCn2c(=O)oc3ccccc32)cc1,33.3% (active)
15,COC(=O)c1ccc(C(=O)NC2CC(C)(C)Cc3c2cnn3-c2ccc(F)cc2)nc1 (stereo unspecified),24.5% (active)
16,COc1cccc(Nc2nnc(SCC(=O)N3CC(C)OC(C)C3)s2)c1 (stereo unspecified),6%
17,O=C(CSc1nc(C2CC2)nc2ccccc12)Nc1ccc2c(c1)OCCO2,1.1%
18,CCCCNC(=S)N/N=C1\CCCCc2ccccc21,-5.15%
19,COc1ccc(C2=NN(C(=O)CCC(=O)O)C(c3cccs3)C2)cc1OC (stereo unspecified),-1.52%
20,CCN1CCN(C(=O)Cn2nc(C)n3c(cc4c(OC)cccc43)c2=O)CC1,1.35%
21,Cc1ccc(SCC(CC(C)C)N2CCN(CCc3ccccc3)CCC2=O)cc1 (stereo unspecified),40% (active)
22,CSc1ccccc1OCc1cc(C(=O)N(C)CCc2c(C)n[nH]c2C)no1,15.1%
23,CCCc1nnc(NC(=O)CCC(=O)NC2CC2)s1,-2.75%
24,COc1ccc(C(=O)Nc2nc(-c3ccc(OC)cc3)c(-c3ccc([N+](=O)[O-])cc3)s2)cc1,9.79%

row,Structure (SMILES),max response
1,CCCC(=O)Nc1c(O)c2ccccc2[nH]c1=O,-3.15%
2,O=C(COC(=O)/C=C/c1ccc2c(c1)OCO2)NC1CCS(=O)(=O)C1 (stereo unspecified),2.81%
3,C=CCNC(=O)/C=C/c1ccc(C(C)C)cc1,57.7% (active)
4,Brc1ccc(-c2csc(N/N=C/c3ccc4c(c3)OCO4)n2)cc1,17.6%
5,CC(=O)Nc1ccc(/C(C)=N/NC(=O)CN(c2ccccc2Br)S(C)(=O)=O)cc1,8.32%
6,Cc1ccc(C)n1-c1ccncc1,-5.57%
7,CCOC(=O)C1CCN(S(=O)(=O)c2ccc3c(c2)N(C)C(=O)CC(=O)N3C)CC1,-2.95%
8,CC(=O)N1CCCc2cc(S(=O)(=O)N3CCCC(C(=O)NCc4ccc(Cl)cc4)C3)ccc21 (stereo unspecified),-1.26%
9,O=C(CCS(=O)(=O)c1ccccc1)NC1CCCC1,49.1% (active)
10,CC(=O)c1ccc(N2CCN(S(=O)(=O)c3ccc4c(c3)CC(=O)N4C)CC2)cc1,11.5%
11,COc1ccc(/C=N/NC(=O)Nc2ccc3nsnc3c2)c(OC)c1,-1.93%
12,O=[N+]([O-])c1ccc2nc(-c3ccccn3)[nH]c2c1,51% (active)
13,CCC1Oc2ccccc2N(CC(=O)NCCCN2CCN(CC)CC2)C1=O (stereo unspecified),-1.43%
14,Clc1ccc(C2=CSC3=Nc4cccc5cccc(c45)N23)cc1,11.3% (active)
15,CC(Oc1cccc(Cl)c1)C(=O)NC1CC(C)(C)NC(C)(C)C1 (stereo unspecified),-2.91%
16,CCCCc1nc2cc(C(=O)NCCc3cnn(C)c3)ccc2o1,38.8% (active)
17,COc1cc(CNC2CCCCC2)c(Br)cc1OC1CCCC1,-7.03%
18,Cc1ccc(NC(=O)NC(=O)CSc2nnc(-c3ccc(OC(F)F)cc3)n2N)c(C)c1,11.8%
19,O=C(NCCCN1CCOCC1)c1cc(-c2cccc(O)c2)on1,2.22%
20,COc1ccc(Br)cc1/C=N/Nc1ccc(Cl)c(C(=O)O)c1,7.13%
21,COc1cc(Cl)c(C)cc1NC(=O)[C@@H]1CCCN1C(=O)c1cccs1,-0.643%
22,Fc1ccc(-n2c(Cc3ccccc3)nnc2SCc2nc(-c3ccc(Cl)cc3)no2)cc1,-3.26%
23,CN(C)/N=C/c1cn(-c2ccccc2)nc1-c1cccnc1,6.55%
24,NC(=O)c1ccc(NC(=O)COC(=O)c2c3c(nc4ccccc24)/C(=C\c2ccc4c(c2)OCO4)CCC3)cc1,38.8% (active)
